Screening results deposited in PubChem BioAssay by National Center for Advancing Translational Sciences (NCATS).
D1 potentiator: Potentiators of Human D1 Dopamine Receptor: qHTS. HEK293 TREx D1 cells, calcium flux, dopamine EC20 potentiation. potentiation, % at 10 µM. 360,000 tested, 0.036% active. AID 504651, 2011; in the data active = potentiation above about 30%
D1 antagonist: Antagonist of Human D 1 Dopamine Receptor: qHTS; D(1A) dopamine receptor (Homo sapiens), P21728; HEK293 TREx D1 cells, calcium flux, dopamine EC80; hits give low values; activity change, negative = inhibition, % at 10 µM; 360,000 tested, 3.2% active; AID 504652, 2011; in the data active = activity change below about -30%
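Compound effects on dopamine-evoked calcium signalling were measured in tetracycline-induced HEK293 Trex D1 cells. Dopamine at EC80 followed a 180 s compound pre-read, and fluorescence was tracked kinetically for 180 s more.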
D1 agonist: Allosteric Agonists of the Human D1 Dopamine Receptor: qHTS; D(1A) dopamine receptor (Homo sapiens), P21728; HEK293 T-REx D1 cells, calcium flux, agonist mode; activation, % at 2 µM; 360,000 tested, 1% active
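Agonism was scored from calcium flux recorded over 180 s (1 read/s) after pintool compound addition, following a 10-cycle baseline. Cells were inducible force-coupled HEK293 TREx D1, plated overnight at 30 C and loaded with no-wash calcium dye.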
TRHR agonist: qHTS for Small Molecule Agonists and Allosteric Enhancers of Human TRH Receptor: Primary Screen for Agonists; TRHR cells, calcium flux fluo-8, FDSS agonist mode; activation, % at 2 µM; AID 493084, 2011; Thyrotropin-releasing hormone receptor (Homo sapiens), P34981; 360,000 tested, 0.18% active
Target sequence (P34981 whole entry, looked up): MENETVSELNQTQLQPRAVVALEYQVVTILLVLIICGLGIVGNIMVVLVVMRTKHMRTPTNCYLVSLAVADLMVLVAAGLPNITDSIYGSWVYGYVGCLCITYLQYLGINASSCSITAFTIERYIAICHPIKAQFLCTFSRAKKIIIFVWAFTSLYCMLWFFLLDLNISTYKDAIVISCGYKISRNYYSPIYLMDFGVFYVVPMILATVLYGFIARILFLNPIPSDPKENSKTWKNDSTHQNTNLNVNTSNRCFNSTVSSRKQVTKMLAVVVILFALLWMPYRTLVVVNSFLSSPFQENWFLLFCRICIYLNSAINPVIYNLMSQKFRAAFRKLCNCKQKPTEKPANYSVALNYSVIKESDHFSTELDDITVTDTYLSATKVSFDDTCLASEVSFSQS
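Agonist-mode FDSS calcium read (Ex 480/Em 530, 1 s cycles) in 1536-well TRHR cells with fluo-8 dye, after 10-cycle baseline and 23 nL compound addition; TRH at EC20 (10 nM final) added afterwards for the enhancer phase.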
TRHR PAM: qHTS for Small Molecule Agonists and Allosteric Enhancers of Human TRH Receptor: Primary Screen for Enhancers; Thyrotropin-releasing hormone receptor (Homo sapiens), P34981; TRHR cells, fluo-8 calcium fluorescence, EC20 TRH enhancement; enhancement, % at 2 µM; 360,000 tested, 0.66% active; AID 493056, 2011; in the data active = enhancement above about 30%
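TRHR-expressing cells loaded with fluo-8 calcium dye were read kinetically (ex 480/em 530) during compound addition, then stimulated with an EC20 of TRH (10 nM final). Enhancement of the Gq-mediated intracellular calcium response was scored.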
Each line names hits and unclear results; the compound was inactive in the other large screens. An excerpt weighted towards active compounds, which were near 4.6% of everything screened. Rule as the data show it, unless noted: active = activation above about 30%; inactive = the rest.

O=C(Nc1ccccc1C(F)(F)F)C1(S(=O)(=O)c2ccc(Cl)cc2)CC1	none
Cc1cc(C)cc(N(CCC#N)C(=O)COC(=O)c2ccccc2SCC(=O)N2CCCC2)c1	D1 antagonist -34.2
O=C(CCS(=O)(=O)c1cc(Br)cc2c1N(C(=O)C1CC1)CC2)N1CCN(c2ccccc2)CC1	none
O=c1oc2ccccc2cc1-c1ccc(O)cc1O	D1 antagonist -31
CCN(CC)C(=S)SCC(=O)Nc1ncc2c(n1)CCCC2=O	D1 antagonist -33.2
CC1(C(=O)NCc2ccc(Cl)c(Cl)c2)Oc2cccnc2NC1=O (configuration not stated)	D1 agonist 31.6
COc1cc(OC)c(NC(=O)CC(C)S(=O)(=O)c2ccc3c(c2)NC(=O)CO3)cc1Cl (configuration not stated)	none
Cc1ccc(OCC(=O)Nc2ccc3nc(SCCOc4ccccc4)sc3c2)cc1	none
CCOCCCN1C(=O)CN(C2CCCCCC2)C(=O)C1c1ccc(OCC)c(OC)c1 (configuration not stated)	none
CCOC(=O)c1cc(S(=O)(=O)NCc2ccc(C)cc2)[nH]n1	none
FC(F)(F)c1cccc(NC(=S)NC2CCCC2)c1	D1 antagonist -36
CCCNc1nc(N)nc(-c2cc(Cl)ccc2OC)n1	none
CCNC(=S)N(Cc1ccccc1)Cc1nc2ccccc2c(=O)[nH]1	D1 antagonist -31
Cc1ccc(CNC(=O)C(C)OC(=O)c2ccco2)cc1 (configuration not stated)	none
Cc1cc(C)cc(NC(=O)N2CCN(C)c3ncccc32)c1	none
NS(=O)(=O)c1ccc(CCNC(=O)C2CCN(S(=O)(=O)c3ccccc3)CC2)cc1	none
COc1ccc(C(=O)NCc2nnc(SCC(=O)NCc3ccco3)o2)cc1OC	D1 antagonist -41
O=C1c2ccccc2C(O)(Cc2ccccc2)N1CCCN1CCOCC1 (configuration not stated)	D1 antagonist -77.3
Cc1[nH]n(-c2ccccc2)c(=O)c1N=Nc1ccccc1O	D1 agonist 32
CCc1ccc(OCC(=O)Nc2ccc(S(=O)(=O)Nc3ccccn3)cc2)cc1	D1 agonist 41.6
Cc1cccc(C(=O)N2CCc3cc(CNS(=O)(=O)c4cccs4)ccc32)c1	D1 antagonist -32
CS(=O)(=O)c1ncc(Cl)c(C(=O)Nc2ccc(OC(F)F)cc2)n1	D1 antagonist -38
Cc1ccc(NC(=O)C2OCCc3ccccc32)cc1 (configuration not stated)	none
COc1ccccc1NC(=O)COC(=O)c1ccc(N2CCCC2=O)cc1	D1 antagonist -31.0
CCOc1ccc(NC(=O)NCCCN2CCN(c3ccc(F)cc3)CC2)cc1	D1 antagonist -36
COc1ccccc1NC(=O)Cn1c(C)cc(C)c(C#N)c1=O	none
Cc1ccc(NC(=O)C(=O)NCC2OCCc3ccccc32)cc1 (configuration not stated)	TRHR PAM 32.6
CCOc1ccc(/C=C/c2nc(C#N)c(NC3CCCCC3)o2)cc1	D1 antagonist -37.8
COc1ccc(CCN(C)CCCN2CC(c3ccccc3)CC2=O)cc1OC (configuration not stated)	D1 antagonist -39.3
CCc1ccccc1N(CC(=O)OC)S(C)(=O)=O	none
COc1ccc(CC(=O)NCC(c2cccs2)S(=O)(=O)c2ccc(C)cc2)cc1 (configuration not stated)	none (no result: D1 antagonist)
COc1ccc(CNC(=O)c2nc(SCc3ccccc3F)ncc2Cl)cc1	none
Cc1ccc(NC(=O)CN(C)C(=O)CSc2nc3ccccc3c(=O)n2Cc2ccco2)cc1	D1 antagonist -33
COc1cccc2c1cc1c(=O)n(CC(=O)N3CCN(c4ccc(Cl)cc4)CC3)nc(C)n12	none
O=C(O)/C=C/c1ccc([N+](=O)[O-])o1	none
CC(=O)Nc1ccc(S(=O)(=O)N(C)Cc2ccccc2)cc1	none
OCc1ccccc1OCCCOc1cccc2cccnc12	D1 antagonist -30.6
Cc1ccc(NC(=O)c2cccc3cccnc23)cc1	D1 antagonist -31
COc1cc(OC)c(NC(=O)Cn2cnc3sc(C)c(S(=O)(=O)N4CCN(C)CC4)c3c2=O)cc1Cl	none
COc1cc(/C=N/N2CCOCC2)ccc1OC(=O)c1ccco1	none
CN(C)CCCNS(=O)(=O)c1ccc(N2CCC(c3ccc(Cl)cc3)=N2)cc1	D1 agonist 42
CCOC(=O)c1ccc(COC(=O)CCc2nc3ccccc3[nH]c2=O)o1	none
Cc1cccc(Nc2nnc(-c3ccc(C)c(S(=O)(=O)N4CCN(C)CC4)c3)c3ccccc23)c1	D1 antagonist -44
COc1ccccc1CNC(=O)C1CCCN(c2nn3cc(-c4ccc(F)cc4)nc3s2)C1 (configuration not stated)	none
O=C(CN1c2ccccc2Sc2ccccc21)NNC(=O)Nc1ccc(Cl)cc1	D1 antagonist -36, TRHR PAM 37
Cc1cc(=O)oc2ccc(OCC(=O)N(Cc3ccc(F)cc3)Cc3ccco3)cc12	D1 antagonist -42
O=C(CSc1nc(-c2ccccc2)no1)N1CCN(c2ccc(F)cc2)CC1	none
CCOc1ccc(C(C)=O)cc1COC(=O)c1ccc2c(c1)NC(=O)CS2	none
Cc1ccc(NC(=O)CN(C)CC(=O)Nc2ccc(F)c(Cl)c2)cc1	D1 antagonist -55
CN=c1scc(-c2cccs2)n1/N=C/c1ccccc1O	none
COc1ccccc1N1CCN(CCCCNC(=O)c2ccc3ccccc3c2)CC1	D1 antagonist -54
Nc1c(C(=O)N/N=C/c2cccnc2)oc2nc(-c3ccccc3)cc(-c3ccco3)c12	none
O=C(Nc1nc2c(s1)CN(Cc1ccccc1)CC2)C1CCC1	none
Oc1ccc(/C=N/Nc2nn3cnnc3c3ccccc23)cc1	D1 antagonist -51.1
CNCCOc1ccccc1-c1ccccc1	none
CCC(Oc1ccccc1)C(=O)Nc1ccc(O)c(-c2nc3cc(C)ccc3o2)c1 (configuration not stated)	none
